Laboratory results published in PubChem BioAssay AID488932 (Broad Institute, 2010).
Results with a measured potency or affinity are listed apart. Values without a mark were called inactive.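 The calls were made as follows: active = growth signal falls, with fitted half-maximal dose at most ten times the top valid dose; inconclusive = flat curve with a partial drop, or a poorly fitting curve; inactive = the rest, including compounds that raise signal.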

Test: Candida albicans growth inhibition, agent alone, dose response, counter-screen for reversing antifungal drug resistance, CaCi-2 strain, no fluconazole, dry powder, set 4 (AID 488932)
Conditions: C. albicans CaCi-2 (fluconazole-resistant clinical isolate) growth, Alamar Blue, 48 h; series mostly up to 26 µM; activity change, negative = inhibition: at the top concentration

**Q.** With `CC1CN(c2ccnc3cc(Cl)ccc23)CCN1C(=O)c1ccc(Cl)cc1` (centres undefined) as the compound, how does the “activity change, negative = inhibition” value read?
**A.** 36%

**Q.** For `Cc1cccc(N2CCN(C(=O)c3ccc(Cl)cc3)CC2)n1`, which “activity change, negative = inhibition” value is on record?
**A.** 61.1%

**Q.** Which “activity change, negative = inhibition” value does the source give for `O=C(c1ccc(Cl)cn1)N1CCN(c2ccnc3cc(Cl)ccc23)CC1` here?
**A.** 70.8%

**Q.** Which “activity change, negative = inhibition” value does the source give for `O=C(c1ccc(Cl)nc1)N1CCN(c2ccnc3cc(Cl)ccc23)CC1` here?
**A.** 51%

**Q.** Which “activity change, negative = inhibition” value does the source give for `O=C(c1ccc(Cl)cc1)N1CCNCC1` here?
**A.** 84.1%

**Q.** With `CC(C)C(=O)N1CCN(c2ccnc3cc(Cl)ccc23)CC1` as the compound, how does the “activity change, negative = inhibition” value read?
**A.** 31.9%

**Q.** For `COc1ccc(OC)c2c(C)cc(N3CCN(C(=O)c4ccc(Cl)cc4)CC3)nc12`, which “activity change, negative = inhibition” value is on record?
**A.** -17.5%

**Q.** With `O=C(C1CCC1)N1CCN(c2ccnc3cc(Cl)ccc23)CC1` as the compound, how does the “activity change, negative = inhibition” value read?
**A.** 58.1%

**Q.** Which “activity change, negative = inhibition” value does the source give for `O=C(c1ccc(Cl)cc1)N1CCN(c2ncccn2)CC1` here?
**A.** 15.2%

**Q.** Which “activity change, negative = inhibition” value does the source give for `CCCCNC(=O)N1CCN(c2ccnc3cc(Cl)ccc23)CC1` here?
**A.** 28.2%

**Q.** For `O=C(c1cccs1)N1CCN(c2ccnc3cc(Cl)ccc23)CC1`, which “activity change, negative = inhibition” value is on record?
**A.** -16% [at 12 µM]

**Q.** For `CCCC(=O)N1CCN(c2ccnc3cc(Cl)ccc23)CC1`, which “activity change, negative = inhibition” value is on record?
**A.** 37%

**Q.** Which “activity change, negative = inhibition” value does the source give for `COc1ccc(C(=O)N2CCN(c3ccnc4cc(Cl)ccc34)CC2)cc1` here?
**A.** 30.7%

**Q.** With `O=C(c1ccc(Cl)cc1)N1CCN(c2ncnc3ccccc23)CC1` as the compound, how does the “activity change, negative = inhibition” value read?
**A.** -21.6%

**Q.** Which “activity change, negative = inhibition” value does the source give for `O=C(c1ccc(Cl)cc1)N1CCN(c2nc3ccccc3s2)CC1` here?
**A.** 15%

**Q.** For `O=C(C1CCCC1)N1CCN(c2ccnc3cc(Cl)ccc23)CC1`, which “activity change, negative = inhibition” value is on record?
**A.** 3.25%

**Q.** With `O=C(c1ccccc1)N1CCN(c2ccnc3cc(Cl)ccc23)CC1` as the compound, how does the “activity change, negative = inhibition” value read?
**A.** 29.6%

**Q.** With `Cc1cc(N2CCN(C(=O)c3ccc(Cl)cc3)CC2)c2ccccc2n1` as the compound, how does the “activity change, negative = inhibition” value read?
**A.** 32.7%

**Q.** For `O=C(c1ccc(Cl)cc1)N1CCN(c2cc(C(F)(F)F)nc3ccccc23)CC1`, which “activity change, negative = inhibition” value is on record?
**A.** 33%
